A selection: hits, their analogues and other compounds. The true share with any hit is near 18%.
HepG2 tox: counter-screen for TGF-b inhibitors: cytotoxicity in HepG2 cells; HepG2 CAGA-GFP viability, ATP luminescence, 18 h; Potency, µM (series often up to 46.1 µM), for the others: at the highest dose activity change, negative = cytotoxicity, actives largely listed as cytotoxic; 410,000 tested, 0.76% active; AID 588856; further: potency means the concentration at half of the fitted maximal effect
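HepG2 CAGA-GFP cells (1000/well, DMEM with 1% FBS) received compound, then TGF-beta at 500 pg/mL final, and were incubated 18 hours at 37 degrees C. Viability was read by CellTiter-Glo luminescence. Media-only wells were set as complete cell-killing and DMSO as no toxicity.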
TDP1 inh: blocks human tyrosyl-DNA phosphodiesterase 1. recombinant TDP1, AlphaScreen DNA substrate cleavage. AID 485290. Potency, µM (highest dose often 130 µM), for inactives: at the top dose activity change, negative = inhibition, actives largely listed as inhibitors. 350,000 tested, 0.28% active. Q9NUW8; further: potency means the concentration at half of the fitted maximal effect; on the % scale 0 is the no-effect control and ±100 the full control effect; nearly all actives have a fitted effect of over 40% in size
Target sequence (Q9NUW8 whole entry, looked up): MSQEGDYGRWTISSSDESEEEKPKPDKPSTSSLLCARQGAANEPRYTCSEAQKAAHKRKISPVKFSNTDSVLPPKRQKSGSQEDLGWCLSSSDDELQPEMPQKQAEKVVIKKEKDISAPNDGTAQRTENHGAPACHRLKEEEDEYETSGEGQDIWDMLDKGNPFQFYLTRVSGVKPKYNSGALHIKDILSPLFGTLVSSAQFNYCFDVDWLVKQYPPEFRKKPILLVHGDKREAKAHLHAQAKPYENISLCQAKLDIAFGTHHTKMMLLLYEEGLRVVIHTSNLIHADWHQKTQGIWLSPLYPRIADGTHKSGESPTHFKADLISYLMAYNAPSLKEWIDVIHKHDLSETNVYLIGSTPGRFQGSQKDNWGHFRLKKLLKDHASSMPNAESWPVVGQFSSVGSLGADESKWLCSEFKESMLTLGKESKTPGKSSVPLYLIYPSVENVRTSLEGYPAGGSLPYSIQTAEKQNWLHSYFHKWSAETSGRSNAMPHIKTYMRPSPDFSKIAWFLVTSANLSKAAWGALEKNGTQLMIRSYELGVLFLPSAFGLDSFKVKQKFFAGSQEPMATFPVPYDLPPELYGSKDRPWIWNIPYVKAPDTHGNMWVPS
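Compounds were preincubated with Tdp1 (1 nM final) for 15 min at room temperature before substrate (15 nM final) started a 5 min reaction; beads (10 ug/ml final) were then added for 10 min before AlphaScreen detection.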
TDP1 cell noCPT: qHTS for Inhibitors of human tyrosyl-DNA phosphodiesterase 1 (TDP1): qHTS in cells in absence of CPT; DT40 Tdp1-/- hTDP1 cells, no CPT, ATP luminescence, 48 h; AID 686978, 2013; 420,000 tested, 15% active; Potency, µM (highest dose often 46.2 µM), for inactives: at the top dose activity change, negative = growth inhibition, most hits filed as inhibitors; further: potency means the concentration at half of the fitted maximal effect; on the % scale 0 is the no-effect control and ±100 the full control effect; nearly all actives have a fitted effect of over 55% in size
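Readout: luminescence from CellTiter-Glo after 30 min in the dark at RT. Cells: DT40 Tdp1-/- with stable hTDP1, 400/well. Exposure: compounds alone, ≥48 hr, 37 °C.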
IL1B secr inh: inhibitors of inflammasome signaling (IL-1 beta secretion) | 360,000 tested, 4.7% active | THP-1 LPS/ATP IL-1B secretion, AlphaLISA, 16 h; hits give low values | activity change, % at 57.5 µM; in the data active means activity change below about -50%; inconclusive means mostly about -30% to -49%; further: on the % scale 0 is the no-effect control and ±100 the full control effect
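THP-1 cells pretreated 1 hr with compounds (up to 57.5 uM final), then stimulated with LPS (250 ng/mL final) plus ATP (1.25 mM final); secreted IL-1B measured by AlphaLISA after 16 hr, decreased signal indicating inhibition.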
DT40 TDP1 CPT: DT40-hTDP1 cell growth loss with CPT; chicken DT40 Tdp1-/-;hTDP1 cells + 20 nM CPT, ATP luminescence, 48 h; Potency, µM (top dose mostly 46.2 µM), without a hit: top-dose activity change, negative = growth inhibition, usual class: inhibitors; 420,000 tested, 12% active; further: potency means the concentration at half of the fitted maximal effect; on the % scale 0 is the no-effect control and ±100 the full control effect; nearly all actives have a fitted effect of over 55% in size
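Chicken DT40 Tdp1-/- cells stably complemented with human TDP1 were seeded at 400 cells/well in medium containing 20 nM camptothecin, exposed to pin-transferred compounds, and grown at 37 °C for at least 48 hr. Viability was read as ATP luminescence.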
TGFb SMAD3 inh: blocks TGF-b signaling. AID 588855. Potency, µM (highest dose often 46.1 µM), for the others: top-dose activity, negative = inhibition, most hits filed as inhibitors. HepG2 CAGA-GFP TGF-b/SMAD3 reporter, GFP fluorescence, 18 h; TGF-beta stimulated, 500 pg/mL final. 410,000 tested, 1.2% active; further: potency means the concentration at half of the fitted maximal effect; on the % scale 0 is the no-effect control and ±100 the full control effect; nearly all actives have a fitted effect of over 65% in size
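Read-out: total well GFP (ex488/em500-530) summed from mean per-cell fluorescence. Cells: HEPG2 CAGA-GFP, 1% FBS DMEM, 18 h at 37 degrees C with 500 pg/mL final TGF-beta. Unstimulated wells served as the full-inhibition control; stimulated DMSO wells = 0%.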
Active calls of the source: *; i = inactive; ? = inconclusive; . = no result shown; [ ] = remark or other dose. Unless noted, the call rests on the fitted dose curve; in most records, active means well fitted curve in the direction sought with a large enough effect; inconclusive means small, poorly fitted or top-dose-only effect, or another doubt; inactive means no such curve, though single readings can be large; an effect the other way counts as inactive or inconclusive.

SMILES	HepG2 tox	TDP1 inh	TDP1 cell noCPT	IL1B secr inh	DT40 TDP1 CPT	TGFb SMAD3 inh
CC(=O)c1ccc(N2CCN(C(=O)COc3ccc(F)cc3)CC2)c(F)c1	-1%	2%	16µM*	-16	?	3%
Cc1csc(CNC(=O)c2ccc(OC3CCN(CCc4ccccc4)CC3)cc2)n1	-22%	3%	-29%	11	?	2%
CS(=O)(=O)N(Cc1ccco1)CC(O)Cn1c2ccccc2c2ccccc21 (stereo not given)	-24%	-1%	-24%	-22	-17%	-26%
CCOc1ccc(CN(C)CC(=O)NCc2ccc(F)cc2)cc1	2%	.	21µM*	5	?	1%
CCc1cc(C(=O)NCC2Cc3cccc(-c4ccc(C(=O)OC)cn4)c3O2)no1 (stereo not given)	.	.	-5%	.	5%	.
COCCn1c(C)cc(C(=O)COC(=O)c2n[nH]c3ccccc23)c1C	3%	1%	23µM*	-4	-29%	-11%
CN(C)C1=NC[C@H](Cc2ccccc2)N1CCc1cccc(F)c1	-1%	-7%	?	-3	?	10%
N=c1c(C(=O)NCCN2CCOCC2)cc2c(=O)n3ccccc3nc2n1CCc1ccccc1	-13%	1%	23µM*	2	?	-21%
N#Cc1cccc2c1-c1ccccc1/C2=N/NC(N)=S	7.1µM*	.	18µM*	-58*	?	5µM*
COc1cc(OC)cc(C(=O)Nc2cc(NC(=O)c3ccco3)ccc2OC)c1	10%	2%	18µM*	-23	23µM*	7%
CO[C@@H]1COC(=O)[C@H]2CCCN2C(=O)C/C=C\[C@@H](C)[C@H](OC)COC(=O)[C@H]2CCCN2C(=O)C/C=C\[C@H]1C	.	7%[21 µM]	.	.	.	.
COc1ccc(-c2nn(-c3ccccc3)cc2C(=O)N(C)CC(=O)Nc2ccccc2Br)cc1	-15%	.	?	?	23µM*	-17%
CC1=C(C(=O)N(C(C)C)C(C)C)CC(CC(=O)NCCN2CCOCC2)C(=O)N1CCC1=CCCCC1 (stereo not given)	8%	.	-28%	-16	-14%	7%
COc1ccc(COc2cccc(C=O)c2)cc1	-24%	.	4.6µM*	14	3.7µM*	12%
Cc1ccc(C)c(-n2cc(CNC(C)Cn3cncn3)c(-c3ccccc3)n2)c1 (stereo not given)	18%	2%	?	-18	?	3%
CCCCNC(=S)N(C)/N=C/c1ccc(OCC(=O)Nc2c(C)cc(C)cc2C)c(OC)c1	-5%	0%	8.2µM*	-9	13µM*	-19%
NC(=S)N/N=C/c1ccc(Br)o1	-3%	4%	-15%	-11	-20%	?
CCNC(=O)/C(C#N)=C/c1c(N(Cc2ccccc2)Cc2ccccc2)nc2ccccn2c1=O	-32%	1%	?	-55*	?	?
COc1ccc(CCn2c(=O)c3cccnc3n(CC(=O)Nc3ccc(C)c(F)c3)c2=O)cc1OC	2%	3%	21µM*	.	4.1µM*	-16%
Cn1nccc1C(=O)NCC1CCC2(CCN(Cc3cccc4ncccc34)CC2)O1 (stereo not given)	.	.	-22%	.	-1%	.
